Source: PubChem BioAssay
In the library only some 10% were active in any assay of this set; here they are far more common.
HP1b binding inh: HTS for Inhibitors of HP1-beta Chromodomain Interactions with Methylated Histone Tails; AlphaScreen HP1-beta / biotin-H3K9me3 peptide binding; Chromobox protein homolog 1 (Homo sapiens), P83916; 390,000 compounds, 0.56% hits; Potency, µM (titrated, usually from 114 µM), without a hit: top-dose activity change, negative = inhibition, actives largely listed as inhibitors; AID 540317, 2011; also: nearly all actives have a fitted effect of over 70% in size
Target sequence (P83916 whole entry, looked up): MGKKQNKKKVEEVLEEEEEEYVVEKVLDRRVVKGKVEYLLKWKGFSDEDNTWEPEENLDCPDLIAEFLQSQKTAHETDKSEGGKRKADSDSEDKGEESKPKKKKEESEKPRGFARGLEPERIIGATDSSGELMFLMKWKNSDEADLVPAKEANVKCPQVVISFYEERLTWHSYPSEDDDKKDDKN
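AlphaScreen: HP1-beta (50 nM) preformed 30 min with biotin-H3(1-18)K9me3 peptide (50 nM) in PBS pH 7.4, 0.01% Tween-20. Compound added for 30 min at RT, then streptavidin donor/nickel chelate acceptor beads (10 ug/mL) for 30 min.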
BAZ2B inh: qHTS Assay for Inhibitors of BAZ2B | AlphaScreen BAZ2B-H3K14Ac peptide displacement | Potency, µM (series often up to 114 µM), for the others: at the highest dose activity change, negative = inhibition, actives largely listed as inhibitors | 360,000 compounds, 4.4% hits | AID 504333, 2011; also: % is scaled to controls: 0 for no effect and ±100 for the full control effect; nearly all actives have a fitted effect of over 60% in size
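AlphaScreen luminescence quantifies BAZ2B engagement of H3K14Ac peptide; the protein and biotinylated peptide are both at 50 nM final, buffer PBS pH 7.4 with 0.01% Tween-20, all steps at room temperature.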
G9a block: qHTS Assay for Inhibitors of Histone Lysine Methyltransferase G9a; AID 504332, 2011; G9a H3K9 monomethylation, AlphaScreen, 2 h; Potency, µM (highest dose often 102 µM), inactives show at the top dose activity, negative = inhibition, usual class: inhibitors; Histone-lysine N-methyltransferase EHMT2 (Homo sapiens), Q96KQ7; 350,000 compounds, 8.8% hits; also: % is scaled to controls: 0 for no effect and ±100 for the full control effect; nearly all actives have a fitted effect of over 75% in size
Target sequence (Q96KQ7 913-1193 limits assumed): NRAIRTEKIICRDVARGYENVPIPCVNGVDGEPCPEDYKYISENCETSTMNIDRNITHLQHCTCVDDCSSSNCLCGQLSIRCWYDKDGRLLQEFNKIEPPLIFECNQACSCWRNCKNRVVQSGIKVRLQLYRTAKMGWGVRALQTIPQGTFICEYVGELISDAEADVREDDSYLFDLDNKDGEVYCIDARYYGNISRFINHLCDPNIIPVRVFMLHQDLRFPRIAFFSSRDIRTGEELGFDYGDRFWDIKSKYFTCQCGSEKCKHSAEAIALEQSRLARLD
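Step 1: enzyme (final 20 nM) with compound, 15 min RT. Step 2: substrate peptide 500 nM and SAM 20 uM, 2 h RT. Step 3: anti-H3K9me1 antibody and AlphaScreen beads, 10 min, then plate read.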
JMJD2A Tudor inh: qHTS Assay for Inhibitors of JMJD2A-Tudor Domain; AlphaScreen JMJD2A-Tudor / H3K4me3 peptide binding; Potency, µM (highest dose often 114 µM), for the others: at the highest dose activity change, negative = inhibition, usual class: inhibitors; 390,000 compounds, 4.4% hits; also: % is scaled to controls: 0 for no effect and ±100 for the full control effect; nearly all actives have a fitted effect of over 50% in size
GLS inh: qHTS for Inhibitors of Glutaminase (GLS); Glutaminase kidney isoform, mitochondrial (Homo sapiens), O94925; GLS enzymatic activity, qHTS titration; Potency, µM (doses to about 45.5 µM), for the others: top-dose activity change, negative = inhibition, usual class: inhibitors; 410,000 compounds, 0.21% hits; AID 624170, 2012; also: % is scaled to controls: 0 for no effect and ±100 for the full control effect
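hKGA; 45 mM KH2PO4 pH 8.2 + 0.02% Tween-20; cpd via pin tool; 1 mM Gln soln; GluOx/HRP/Amplex Red; RT 30 min; fluor. t0 & final.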
An asterisk follows results filed as active; ? = inconclusive; / = not tested or not shown; [ ] = dose if it differs, or a comment. Calls follow the shape of the dose curve; as a rule, active = well fitted curve in the direction sought with a large enough effect; inconclusive = small, poorly fitted or top-dose-only effect, or another doubt; inactive = no such curve, though single readings can be large; an effect the other way counts as inactive or inconclusive. Potency is read from the fitted curve at half-maximal effect.

SMILES | HP1b binding inh | BAZ2B inh | G9a block | JMJD2A Tudor inh | GLS inh
Cn1c(O)c(C2=c3ccccc3=NC2=O)[nH]c1=S | 13% | ? | -22%[59 µM] | -25% | 17%
CC(=O)Nc1ccccc1-c1nc2ccc(C(=O)N3CCN(c4ccccc4)CC3)cc2[nH]c1=O | 63% | 2% | 45µM* | -17% | 15%
COc1cccc2c(SCC(=O)N/N=C/c3ccc(O)c(O)c3)cc(C)nc12 | -3% | ? | 35µM* | ? | ?
CN(c1ccc(OCCOc2ccccc2Cl)cc1)S(=O)(=O)c1ccccc1 | 55% | / | / | 11% | 9%
CC1CC=CC2C1C(=O)N(Cc1ccccc1)C2c1ccc(-c2ccoc2)cc1F (stereo unspecified) | 34% | / | / | -23% | /
O=C(NCC1CCCO1)C(c1cccs1)N(Cc1ccccc1)C(=O)c1ccc(-c2ccccc2)[nH]1 (stereo unspecified) | ? | ? | ? | ? | 4%
COc1ccc(S(=O)(=O)NCCc2ccco2)cc1OC | 44% | -5%[57.1 µM] | 39% | -11% | -10%
CC(=O)c1c(C)[nH]c(C(=O)CN2CCN(S(=O)(=O)c3ccccc3F)CC2)c1C | 28% | / | / | -14% | 1%
COc1ccc(CN(CC(=O)NC2CCCC2)C(=O)c2ccc(-c3ccccc3)[nH]2)cc1 | -19% | 28µM* | ? | ? | -15%
CC1(C(=O)Nc2ccc3[nH]ncc3c2)CCN1C(=O)Cc1ccc(-c2ccccc2)cc1 (stereo unspecified) | / | / | / | / | 3%
O=C(c1cc(-c2ccncc2)nc2ccc(Cl)cc12)N1CCN(Cc2ccc3c(c2)OCO3)CC1 | -21% | 40µM* | ? | ? | -23%
CCn1c(-c2csc3c2CCCC3)n[nH]c1=S | -22% | -7% | 7.9µM* | 10µM* | -14%
COC(=O)C/C(C)=N/Nc1ccc(S(=O)(=O)N2CCCC2)cc1[N+](=O)[O-] | -1% | ? | 45µM* | -32% | 6%
COc1ccc(CCNC(=O)C(=O)NCC(c2ccco2)S(=O)(=O)c2ccccc2)cc1OC (stereo unspecified) | 33% | -6% | -21%[59 µM] | -11% | -13%
Cc1cc(C)c(NC(=O)/C=C\C(=O)O)c([N+](=O)[O-])c1 | 9% | 2% | 3.5µM* | ? | -3%
COc1ccc(-c2nc3ccccn3c2NCc2ccc3c(c2)OCO3)cc1 | -7% | 50µM* | ? | ? | 16%
CSc1ccc(CCNC(=O)CCCn2c(=O)c3cccn3c3ccccc32)cc1 | -1% | -31% | 14µM* | ? | 3%
c1coc(CNc2nc3ccccc3s2)c1 | 6% | -14% | 17%[2.33 µM] | -19% | 0%
O=C1C=CC2=C3c4cc(O)c(O)cc4CC3(O)COC2=C1O (stereo unspecified) | ? | / | / | 3.2µM* | ?
O=C(CC(c1ccc(F)cc1)c1ccco1)N1CCCC1 (stereo unspecified) | 32% | 7% | 40µM* | -20% | 2%
Cc1cc(OCC(=O)N(C)Cc2ccccc2)ccc1Cl | 46% | 11% | ? | 17% | 0%
COc1cccc(-n2c(SCC(=O)Nc3cc(C)on3)nc3c([nH]c4ccccc43)c2=O)c1 | 37% | -21% | 40µM* | -17% | 4%
CNC(=O)N/N=C(\N)c1ccccn1 | 40% | ? | 10µM* | ? | 27%
Oc1c(CN2CCN(c3ccccn3)CC2)cc(Cl)c2cccnc12 | -15% | 14µM* | ? | 32µM* | 17%
COC(=O)c1ccc([C@@H]2Nc3c(OC)ccc(C)c3[C@@H]3C=CC[C@@H]32)cc1 | -8% | ? | 3.2µM* | ? | -20%
SMILES | HP1b binding inh | BAZ2B inh | G9a block | JMJD2A Tudor inh | GLS inh
Cc1cc(C(=O)Nc2sc(C)c(C)c2C#N)no1 | 11% | 1% | ? | -12% | 21%
Cc1cc(C)c(-n2c(SCc3nc4ccccc4s3)n[nH]c2=O)c(C)c1 | -5% | 1% | 2% | -30% | -4%
O=S1(=O)C=C[C@@H](COCc2ccccc2)N1Cc1ccc(Br)cc1 | / | / | / | / | 16%
COC(=O)c1cc2oc(C)cc2n1CC(=O)Nc1ccc(C)cc1C | 25% | -1% | -8%[59 µM] | -7% | -1%
CC(C)(C)c1ccc(C(=O)Nc2ncn[nH]2)cc1 | 30% | ? | ? | 9% | -5%
Cc1cc2c(s1)c1cnn(Cc3cccc(Cl)c3)c(=O)c1n2C | / | / | / | -32% | /
Cn1c(=O)c2c(nc(SC3C(=O)CC(C)(C)CC3=O)n2C)n(C)c1=O | 46% | -5% | ? | -28% | 13%
CC1=C(C#N)C(=O)NC(=O)/C1=C/c1ccc(-c2ccc(S(N)(=O)=O)cc2)o1 | ? | 45µM* | 8.9µM* | 71µM* | 15%
O=C(NCc1ccco1)c1cc([N+](=O)[O-])ccc1N1CCOCC1 | 35% | 79µM* | 10µM* | 6% | 0%
FC(F)(F)c1ccccc1/C=N/n1c(COc2ccccc2)n[nH]c1=S | ? | ? | 20µM* | ? | -7%
Cc1ccc(-c2nc(CCN3C(=O)c4ccccc4C3=O)cs2)cc1 | 97% | 30% | 37% | 18% | 5%
C=CCn1c(Sc2ncc([N+](=O)[O-])s2)n[nH]c1=O | -9% | -18% | 11µM* | -24% | -2%
NC(=O)C1CCN(C(=O)CN2CCN(c3cccc(C(F)(F)F)c3)CC2)CC1 | -4% | 2% | -25% | 89µM* | 22%
COCCn1c(C)cc(C(=O)CSc2nc(C)c(C)c(C)n2)c1C | -7% | ? | 28µM* | ? | 0%
CCCCOC(=O)CNc1n[nH]c(=S)[nH]c1=O | 23% | -35% | -3%[12.7 µM] | -24% | 7%
COc1ccc(-n2c(=S)[nH]c3cc(C(=O)NCc4cccnc4)ccc3c2=O)c(OC)c1 | 0% | -34% | ? | -24% | -4%
COc1ccc(OC)c(CNc2ccc([N+](=O)[O-])cc2C)c1 | ? | ? | ? | 28µM* | 4%
CN1CCN(S(=O)(=O)c2ccc(N(C)Cc3ccc(C(F)(F)F)cc3)c([N+](=O)[O-])c2)CC1 | ? | 40µM* | -13%[12.7 µM] | 25µM* | 3%
CC(=O)[C@]1(O)Cc2c(O)c3c(c(O)c2[C@@H](O[C@H]2C[C@H](N)[C@H](O)[C@H](C)O2)C1)C(=O)c1c(O)cccc1C3=O | / | / | 14µM* | / | -15%
COc1cccc(CNCc2cccc(OC)c2O)c1O | 9% | / | / | -15% | 56%
